Measurements as given in PubChem BioAssay AID1159580 (chemical genetic matrix, 2015).
Several values for one entry are separate records, joined by “and”; a condition that tells them apart may be missing. Identical values can stand only once. Out of some 5,500 compounds screened, about 2,000 (36%) were called active. Not shown: some 18% with an inconclusive outcome. No stated cut-off is given here; in the data, active means normalized growth mostly below about 0.91 (no sharp cut-off); inconclusive means no clear call, values can overlap the other calls; inactive means mostly above about 0.92. The list shows a part of the results.

Assay: chemical genetic growth profiling, strain panel (AID 1159580);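 further: tested at 20 µM; growth read once vehicle control cultures reached saturation at 30 °C; 1 = growth at the plate median or of vehicle wells; lower values mean less growth of the strain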
Conditions: S. cerevisiae deletion strains, growth OD

Measured: normalized growth

CC(C)NNC(=O)c1ccncc1
inactive: locus YAL013W, strain DEP1, active compounds read low 1.01 | locus YAL021C, strain ccr4, active compounds read low 1.02 | locus YAL026C, strain drs2, active compounds read low 1.03 | locus YAL030W, strain snc1, active compounds read low 0.997 | locus YAL040C, strain CLN3, active compounds read low 0.985 | locus YBL061C, strain skt5, active compounds read low 1.01 | locus YBR009C, strain hhf1, active compounds read low 1.01 | locus YBR021W, strain FUR4, active compounds read low 1 | locus YBR023C, strain chs3, active compounds read low 1.01 | locus YBR171W, strain sec66, active compounds read low 1.01 | locus YBR229C, strain ROT2, active compounds read low 1 | locus YBR231C, strain swc5, active compounds read low 1.03 | locus YBR279W, strain paf1, active compounds read low 1.01 | locus YCL011C, strain gbp2, active compounds read low 1.02 | locus YCL016C, strain dcc1, active compounds read low 1.01 | locus YCL029C, strain bik1, active compounds read low 1.02 | locus YCL061C, strain MRC1 (second series), active compounds read low 0.986 | locus YCL069W, strain vba3, active compounds read low 1.02 | locus YCR088W, strain abp1, active compounds read low 1.02 | locus YDL005C, strain med2, active compounds read low 1 | locus YDL035C, strain GPR1, active compounds read low 1.01 | locus YDL040C, strain nat1, active compounds read low 1 | locus YDL074C, strain BRE1, active compounds read low 1.02 | locus YDL101C, strain DUN1, active compounds read low 1 | locus YDL134C, strain PPH21, active compounds read low 1.01 | locus YDL185W, strain tfp1, active compounds read low 1.01 | locus YDL192W, strain arf1, active compounds read low 1.02 | locus YDR001C, strain nth1, active compounds read low 1 | locus YDR069C, strain doa4, active compounds read low 1 | locus YDR101C, strain arx1, active compounds read low 1.01 | locus YDR137W, strain rgp1, active compounds read low 1.01 | locus YDR150W, strain NUM1, active compounds read low 0.994 and 0.996 | locus YDR159W, strain sac3, active compounds read low 0.978 | locus YDR162C, strain NBP2, active compounds read low 1.01 | locus YDR195W, strain ref2 0.961 | locus YDR297W, strain sur2, active compounds read low 1 | locus YDR318W, strain mcm21, active compounds read low 1.02 | locus YDR334W, strain swr1, active compounds read low 1.03 | locus YDR335W, strain msn5, active compounds read low 1.01 | locus YDR363W, strain ESC2, active compounds read low 1.02 | locus YDR388W, active compounds read low 1.01 | locus YDR392W, strain spt3, active compounds read low 1.03 | locus YDR502C, strain sam2, active compounds read low 1.01 | locus YEL003W, strain gim4, active compounds read low 1 | locus YEL037C, strain rad23, active compounds read low 1.02 | locus YEL061C, strain CIN8 (second series), active compounds read low 1.01 | locus YEL061C, strain CIN8, active compounds read low 1 | locus YER002W, strain NOP16, active compounds read low 1.01 | locus YER015W, strain faa2, active compounds read low 1.02 | locus YER016W, strain bim1, active compounds read low 1.01 | locus YER110C, active compounds read low 1.02 | locus YER111C, strain swi4, active compounds read low 0.999 | locus YER155C, strain BEM2 (second series), active compounds read low 1.04 | locus YER155C, strain BEM2, active compounds read low 1 | locus YER167W, strain BCK2, active compounds read low 1.01 | locus YFR010W, strain ubp6, active compounds read low 1.02 | locus YGL078C, strain dbp3, active compounds read low 1.02 | locus YGL086W, strain mad1, active compounds read low 1.01 | locus YGL167C, strain pmr1, active compounds read low 0.996 | locus YGL173C, strain kem1, active compounds read low 1.03 | locus YGL227W, strain vid30, active compounds read low 0.998 | locus YGL240W, strain doc1, active compounds read low 1.01 | locus YGL248W, strain PDE1, active compounds read low 0.996 | locus YGL253W, strain hxk2, active compounds read low 1.03 | locus YGR078C, strain PAC10, active compounds read low 1.01 | locus YGR135W, strain pre9, active compounds read low 1.01 | locus YGR229C, strain SMI1, active compounds read low 1 and 0.992 | locus YGR252W, strain gcn5, active compounds read low 1.05 | locus YHR013C, strain ard1, active compounds read low 1.02 | locus YHR027C, strain rpn1, active compounds read low 1.01 | locus YHR030C, strain SLT2, active compounds read low 1 | locus YHR079C, strain IRE1 (second series), active compounds read low 1.02 | locus YHR094C, strain hxt1, active compounds read low 1.01 | locus YHR129C, strain ARP1, active compounds read low 1 | locus YHR142W, strain chs7, active compounds read low 1.03 | locus YHR200W, strain rpn10, active compounds read low 1.02 | locus YIL066C, strain RNR3, active compounds read low 1.02 | locus YIL073C, strain SPO22, active compounds read low 1.04 | locus YIL125W, strain kgd1, active compounds read low 1.01 | locus YIR030C, strain dcg1, active compounds read low 1.02 | locus YJL092W, strain hpr5, active compounds read low 1.01 | locus YJL095W, strain BCK1 (second series), active compounds read low 1.02 | locus YJL095W, strain BCK1, active compounds read low 1.02 | locus YJL115W, strain asf1, active compounds read low 0.988 | locus YJL129C, strain trk1, active compounds read low 0.998 | locus YJL134W, strain LCB3, active compounds read low 1.01 | locus YJL154C, strain vps35, active compounds read low 1.01 | locus YJL164C, strain tpk1, active compounds read low 1.01 | locus YJL166W, strain qcr8, active compounds read low 1.01 | locus YJL168C, strain set2, active compounds read low 1.02 | locus YJL187C, strain SWE1 (second series), active compounds read low 1.01 | locus YJL187C, strain SWE1, active compounds read low 1.01
